In PubChem BioAssay (NCATS):
Inconclusive results are not listed. Values without a mark were called inactive. Calls of active or inactive are those of the source. The call rests on the fitted dose curve; in most records, active means well fitted curve in the direction sought with a large enough effect; inconclusive means small, poorly fitted or top-dose-only effect, or another doubt; inactive means no such curve, though single readings can be large; an effect the other way counts as inactive or inconclusive.

How the values were obtained:
[1] = BET inhibitor-based combinations targeting novel dependencies in MECOM-rearranged (r) AML: SET-2 cell line (AID 2202231); conditions: SET-2 AML cells viability, CellTiter-Glo luminescence, 48 h; viability: hits give low values, concentration not given here; further: nearly all actives have a fitted effect of over 35% in size;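 on viability: plate controls were DMSO treated cells for no effect and wells without cells for full effect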
In short: (§1)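 500 cells/well; 11-pt dose curve; 48 h, standard incubator; CellTiter-Glo luminescence after 15 min RT; DMSO/empty-well normalization; AUC plus Z-AUC (mean-centered within each line).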

[2] = BET inhibitor-based combinations targeting novel dependencies in MECOM-rearranged (r) AML: OCI-AML3 cell line (AID 2202232); conditions: Potency: OCI-AML3 viability; further: nearly all actives have a fitted effect of over 35% in size
In short: as §1

[3] = BET inhibitor-based combinations targeting novel dependencies in MECOM-rearranged (r) AML: MV-4-11 cell line (AID 2202233); further: nearly all actives have a fitted effect of over 45% in size
In short: (§2)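 Cells were plated at 500 per well and exposed to each drug across an 11-point dose range for 48 hr at standard incubator conditions. Viability was read by CellTiter-Glo luminescence, and activity was expressed as AUC and per-cell-line Z-transformed AUC.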

[4] = BET inhibitor-based combinations targeting novel dependencies in MECOM-rearranged (r) AML: HNT-34 cell line (AID 2202234); further: nearly all actives have a fitted effect of over 35% in size
In short: as §2

[5] = BET inhibitor-based combinations targeting novel dependencies in MECOM-rearranged (r) AML: UCSD-AML1 cell line (AID 2202235); further: nearly all actives have a fitted effect of over 40% in size
In short: as §2

[6] = BET inhibitor-based combinations targeting novel dependencies in MECOM-rearranged (r) AML: AML-191 cell line (AID 2202236; further: nearly all actives have a fitted effect of over 35% in size)
In short: as §1

[7] = BET inhibitor-based combinations targeting novel dependencies in MECOM-rearranged (r) AML: AML-194 cell line (AID 2202237; further: nearly all actives have a fitted effect of over 40% in size)
In short: as §1
Potency means the concentration at half of the fitted maximal effect.

Row | SMILES | Potency [1] | Potency [2] | Potency [3] | Potency [4] | Potency [5] | Potency [6] | Potency [7] | viability [1] [%]
1 | Cc1cc(I)ccc1Nc1c(C(=O)NOCC2CC2)cc(F)c(F)c1F | 20.9 µM (active) | 1.66 µM (active) | 16.6 µM (active) | 14.8 µM (active) | 5.9 µM (active) | 16.6 µM (active) | 20.9 µM (active) | 
2 | Nc1nc(F)nc2c1ncn2C1OC(COP(=O)(O)O)C(O)C1O (stereo unspecified) | 4.68 µM (active) | 18.6 µM (active) | 18.6 µM (active) | 16.6 µM (active) | 2.63 µM (active) | 6.61 µM (active) | 9.34 µM (active) | 
3 | Cc1ccc(F)c(NC(=O)Nc2ccc(-c3cccc4[nH]nc(N)c34)cc2)c1 | 14.8 µM (active) | 18.6 µM (active) | 0.0074 µM (active) | 26.3 µM (active) | 16.6 µM (active) | 16.6 µM (active) | 16.6 µM (active) | 
4 | NC(=O)/C(=C/n1cnc(-c2cc(C(F)(F)F)cc(C(F)(F)F)c2)n1)c1cncnc1 | 0.59 µM (active) | 0.742 µM (active) | 0.186 µM (active) | 0.742 µM (active) | 0.118 µM (active) | 0.263 µM (active) | 0.166 µM (active) | 
5 | Cn1c(NCCN(CCO)CCCc2ccc([N+](=O)[O-])cc2)cc(=O)n(C)c1=O |  | inactive | inactive | inactive | inactive | inactive | inactive | 114
6 | CC1(C)O[C@@H]2C[C@H]3[C@@H]4C[C@H](F)C5=CC(=O)C=C[C@]5(C)[C@H]4[C@@H](O)C[C@]3(C)[C@]2(C(=O)CO)O1 |  | inactive | inactive | inactive | inactive |  | inactive | 108
